This is part of a sample that, as a whole, favours compounds with a hit. Of some 83,000 tested, about 20% had one in any assay.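 Single-dose data. Exposure time 48 hours. Values below 10 considered active.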 A number with no mark means an inactive call. Activity calls are given as the source filed them.
Key:
Test in all cases: NCI-60 one-dose screen, 48 h (100 = growth as untreated, 0 = no growth, -100 = all killed)
Conditions in all cases: 10 µM unless noted
T-47D breast = test system: T-47D breast
BT-549 breast = test system: BT-549 breast
MDA-MB-435 melanoma = test system: MDA-MB-435 melanoma
SW-620 colon = test system: SW-620 colon
MCF7 breast = test system: MCF7 breast
HCT-116 colon = test system: HCT-116 colon
HCC-2998 colon = test system: HCC-2998 colon
KM12 colon = test system: KM12 colon

Structure (SMILES) | growth (T-47D breast) | growth (BT-549 breast) | growth (MDA-MB-435 melanoma) | growth (SW-620 colon) | growth (MCF7 breast) | growth (HCT-116 colon) | growth (HCC-2998 colon) | growth (KM12 colon)
CN1CCN(c2ccc3c(C(N)=O)c(NC(=O)c4ccc(C(C)(C)C)cc4)sc3c2)CC1 | 92.3% | 89.9% | 95.1% | 43.6% | 39.7% | 37.6% | 96.2% | 81.7%
CCN(CC)c1ccc2cc(C(=O)NCCOCCOCCOCCn3cc(CCC(=O)Nc4ccc(C(=O)c5ccc(NC(=O)OC(C)(C)C)cc5)cc4)nn3)c(=O)oc2c1 | -8.51% (active) | 26.4% | 62.4% | 82.1% | 44.1% | 36.3% | 96.8% | 36.6%
N#C/C(=C\c1ccc(-c2ccc(F)cc2)o1)C(=O)Nc1ncc(Cc2ccc(Cl)cc2Cl)s1 | -5.01% (active) | -15.8% (active) | -20.4% (active) | -67.1% (active) | -5.46% (active) | -61.4% (active) | 79.8% | 13.4%
COc1cccc(/C=C/C(=O)c2ccc(NC(=O)COc3cccc4cccnc34)cc2)c1 | 82.9% | 86.1% | 100% | 94.3% | 52.4% | 3.49% (active) | 99.3% | 96.3%
N/C(=N\OC(=O)CSc1nc2ccccc2s1)c1ccc(Cl)cc1 | 96.6% | 107% | 101% | 98% | 97.4% | 105% | 105% | 101%
COc1cc2oc(-c3cccc(NC(=O)c4cc(NC(=O)[C@H](C)N)ccc4Cl)c3)cc(=O)c2c(OC)c1OC | 67.9% | 108% | 105% | 104% | 91.4% | 94.9% | 100% | 96.3%
Oc1ccc(CSc2nnc(-c3ccc(Oc4ccccc4)cc3)o2)c2cccnc12 | 7.85% (active) | 49.8% | 29.9% | 2.32% (active) | 16% | 1.74% (active) | 29.4% | 9.88% (active)
CC(=O)NC(C)(C)C(=O)N1CCC[C@H]1C(=O)NC(C)(C)C(=O)N[C@@H](C)C(=O)NC(C)(C)C(=O)N[C@@H](C)C(=O)N[C@@H](CCC(N)=O)C(=O)NC(C)(C)C(=O)N[C@H](C(=O)NC(C)(C)C(=O)NCC(=O)N[C@@H](CC(C)C)C(=O)NC(C)(C)C(=O)N1CCC[C@H]1C(=O)N[C@H](C(=O)NC(C)(C)C(=O)NC(C)(C)C(=O)N[C@@H](CCC(N)=O)C(=O)N[C@@H](CCC(N)=O)C(=O)N[C@H](CO)Cc1ccccc1)C(C)C)C(C)C | 55.7% [4.25 µM] | 23.5% [4.25 µM] | 71% [4.25 µM] | 91% [4.25 µM] | 17% [4.25 µM] | 67.7% [4.25 µM] | 70.3% [4.25 µM] | 98.2% [4.25 µM]
CC(=O)C1=NN(c2ccc(Cl)cc2)C(=O)CN1C | 96.6% | 96.6% | 103% | 106% | 96.1% | 99.8% | 104% | 102%
CCN1C(=O)N(CC)C2SC(N/N=C/C=C/c3ccccc3OC)=NC21 (configuration not stated) | 67.3% | 18.7% | -16.7% (active) | 20.4% | 12.9% | 6.23% (active) | 8.41% (active) | 11.6%
CCN1C(=O)N(CC)C2SC(N/N=C/c3ccccc3)=NC21 (configuration not stated) | 64.8% | -19.9% (active) | -10.2% (active) | 22.5% | 18.6% | 14.2% | 12.7% | 13.3%
O=c1[nH]c(CNc2ccc(NCc3c(-c4ccccc4)no[n+]3[O-])cc2)nc2c1cnn2-c1ccccc1 | 42.5% | 62.1% | 77.8% | 92.8% | 50.1% | 49.6% | 84.4% | 73.3%
CC1(C)CC[C@]2(C(=O)N3CCCNCC3)CC[C@]3(C)C(=CC[C@@H]4[C@@]5(C)CCC(=O)C(C)(C)[C@@H]5CC[C@]43C)[C@H]2C1 | 100% | 112% | 112% | 101% | 93.6% | 103% | 102% | 105%
CC(C)(C)n1nnnc1C(Nc1nccs1)c1cc2cccc3ccc4cccc1c4c32 (configuration not stated) | 73.6% | 100% | 96.2% | 98.8% | 76.3% | 91.7% | 113% | 101%
COC1=C(c2ccccc2)C(=O)C(OC)=C(c2ccccc2)C1=O | 60.9% | 104% | 93.7% | 98.8% | 85.2% | 96.3% | 94.4% | 98.6%
COCCC[C@H]1O[C@@](O)([C@H](C)[C@@H]2CC(OC)C(O)/C=C(C)/C=C(C)/C=C(\C)C(OC3O[C@@H](C)[C@H](O)C(O)[C@@H]3O)C(C)/C=C(C)/C=C(OC)/C=C(\C)C(=O)O2)C(OC)C(O)[C@]1(C)O[C@H]1C[C@@H](O)[C@H](O[C@H]2C[C@](C)(O)[C@H](O)C(C)O2)C(C)O1 (some centres not stated) | 24.6% | 28.7% | 54.9% | 76.4% | 22.4% | 48.2% | 56.4% | 66.5%
CC1(C)CC[C@]2(C(=O)N3CCCN(CC#N)CC3)CC[C@]3(C)C(=CC[C@@H]4[C@@]5(C)CC[C@H](O)C(C)(C)[C@@H]5CC[C@]43C)[C@H]2C1 | 52.1% | 61.4% | 59.8% | 27.8% | 5.68% (active) | -47.6% (active) | 71.2% | 54.1%
Cc1nn(-c2ccccc2)c2nc(CCl)[nH]c(=O)c12 | 66% | 100% | 97.9% | 85.1% | 16.4% | 24.9% | 108% | 53.3%
COc1ccc(N)cc1C(=O)Nc1cccc(-c2cc(=O)c3c(OC)c(OC)c(OC)cc3o2)c1 | 41.7% | 51.2% | 77.4% | 91.4% | 45.2% | 65.5% | 55.3% | 63.6%
CC(C)C[C@H]1C(=O)O[C@H](C(C)C)C(=O)N(C)[C@@H](C(C)C)C(=O)O[C@H](C(C)C)C(=O)N(C)[C@@H](C(C)C)C(=O)O[C@H](C(C)C)C(=O)N1C | 6.43% (active) | 17.6% | 21.9% | 18.2% | 13.8% | 9.58% (active) | 23.1% | 16.6%
CC(C)=CCC[C@](C)(O)[C@H]1CC[C@]2(C)[C@@H]1CC[C@@H]1[C@@]3(C)CCC(NC(=O)c4ccccc4C(=O)O)C(C)(C)[C@@H]3CC[C@]12C (some centres not stated) | 79.4% | 113% | 51.2% | 91% | 73% | 86.9% | 96.5% | 87.9%
O=c1oc2ccc(-c3ccc(F)cc3F)cc2c(=O)n1-c1ccc(F)c(F)c1 | 9.12% (active) | -2.01% (active) | 3.43% (active) | 12.7% | 2.02% (active) | 6.87% (active) | 14.5% | 3.33% (active)
Cc1ccc(-c2cc3nc(C(Cl)Cl)nc(-c4ccccc4)n3n2)cc1 | 90.4% | 95.8% | 91.5% | 79.5% | 64.1% | 82.2% | 65.3% | 65.8%
COc1cc2c3c(n(CCCNC4CCC4)c(=O)c2cc1OC)-c1cc2c(cc1C3=O)OCO2 | 53.5% | 76% | -65.7% (active) | -15.4% (active) | -71.5% (active) | -48.4% (active) | -89.3% (active) | 38.7%
CCN(CC)CCN1C(=O)c2c(c3c4cccnc4[nH]c3c3ccc4ccccc4c23)C1=O | 66% | 85.8% | 87.6% | 53.4% | 17.4% | 63.1% | 77.8% | 81.8%
COc1ccc(-c2nnc(SCc3ccc(O)c4ncccc34)o2)cc1 | 27% | 35.7% | 24% | 17.7% | 14.9% | 23.1% | 45.2% | 15.7%
CS(=O)c1nccc(-c2c(-c3ccc(F)c(OCCc4ccc(F)cc4)c3)nc3sccn23)n1 (configuration not stated) | -41.9% (active) | 92.8% | 99.5% | -5.23% (active) | -46.4% (active) | -59.9% (active) | 17.8% | 78.3%
Cc1nn(-c2ccc(Cl)cc2)c(C)c1N=Nc1ccc2oc(=O)ccc2c1 | 45.9% | 101% | 85.4% | 94% | 78.7% | 66.5% | 105% | 90.3%
COc1ccc(CN2C(=O)/C(=C/c3nc(CO)cs3)SC2=S)cc1 | 53% | 99.9% | 89.7% | 77.8% | 12% | 75% | 109% | 9.43% (active)

Source: PubChem BioAssay (NCI)
